Among all 290,000 compounds or so, about 370 (0.13%) were called active. The entries come from a sample that favours actives as a whole. Entries with a potency or affinity are not part of this list. A number with no mark means an inactive call.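 Rule for the calls: active = spots per cell inhibited over 60%, with over 100 cells counted and total cytoplasm intensity under 500,000; inconclusive = wells with under 100 cells, flagged as likely toxic; inactive = the rest.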
Biological target: G-protein coupled receptor 55 (Homo sapiens) (UniProt Q9Y2T6)
Experiment: GPR55 antagonists blocking LPI-driven arrestin recruitment, primary screen, imaging, U2OS, beta-arrestin-GFP, LPI agonist (AID 2013);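 note: U2OS cells stably carrying GPR55 and arrestin-GFP stimulated by 5 µM LPI near EC80; imaged beta-arrestin-GFP aggregate spots per cell after agonist stimulation; plate controls were LPI-stimulated DMSO wells for no effect and DMSO wells without LPI for full effect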
Settings: U2OS GPR55 beta-arrestin-GFP translocation imaging, LPI antagonism; at 10 µM; hits give high values

Sequence of G-protein coupled receptor 55 (Homo sapiens) (Q9Y2T6 whole entry, looked up): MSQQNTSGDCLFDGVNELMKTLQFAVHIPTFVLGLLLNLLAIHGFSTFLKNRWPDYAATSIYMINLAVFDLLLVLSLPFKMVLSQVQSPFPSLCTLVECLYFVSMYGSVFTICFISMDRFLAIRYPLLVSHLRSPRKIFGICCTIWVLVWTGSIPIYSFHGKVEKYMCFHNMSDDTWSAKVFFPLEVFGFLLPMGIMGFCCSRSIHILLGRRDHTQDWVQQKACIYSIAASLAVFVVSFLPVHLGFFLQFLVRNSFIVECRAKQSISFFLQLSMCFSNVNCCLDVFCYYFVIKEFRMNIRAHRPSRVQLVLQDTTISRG

SMILES | inhibition
O=C(Nc1ccccc1)c1ccccc1NC(=O)C1CCCCC1 | -8.2%
CCOC(=O)/C(C#N)=C\c1cccnc1 | 0.9%
Cc1ccc(OCC(O)Cn2c(=N)n(Cc3ccccc3)c3ccccc32)cc1 (stereo not drawn) | 13.1%
COC(=O)CCC(=O)OC1(C)C(=O)C=C2C=C(C3CC3)N(C3CC3)C=C2C1=O (stereo not drawn) | 5.7%
COc1ccc(C2c3ccc(O)cc3Oc3ncn(CCCO)c(=N)c32)cc1 (stereo not drawn) | 22%
N#CCC(=O)Nc1ccc(C(=O)OCC(=O)Nc2ccccc2-c2ccccc2)cc1 | 6.7%
COc1cc2ncc(C(=O)c3ccccc3)c(N3CCN(Cc4ccccc4)CC3)c2cc1OC | 3.4%
O=C(Nc1ccnn1C1CCN(Cc2cc3ccccc3[nH]2)CC1)C1CCOC1 (stereo not drawn) | 1.9%
CC(C)(NC(=O)N1CCCC1)c1cccc(C(C)(C)NC(=O)N2CCCC2)c1 | 0.9%
Cc1nc(-c2ccc(Cl)cc2)sc1C1(C)CC(c2cccc(Cl)c2)=NO1 (stereo not drawn) | 2.4%
C=CCn1c(CCc2ccccc2)nnc1SCC(N)=O | 1.8%
COc1ccc(/C(C)=N\Nc2nc(-c3ccccc3)cc(=O)[nH]2)cc1 | 12.1%
O=C(CNC1CCCCC1)N1CCc2ccccc2C1 | -1.3%
O=C1NC2(CCCCCC2)N=C1c1ccc(Br)cc1 | 2.5%
Cc1ccc(NC(=O)Nc2cc(Cl)ccc2C2COC(=O)C2=N)cc1 (stereo not drawn) | 7.5%
CCOC(=O)C1CCCN(S(=O)(=O)c2cc(Br)cc3c2N(C(=O)CC)CC3)C1 (stereo not drawn) | -0.6%
CCOc1ccc(/C=N/n2c(-c3ccccc3)n[nH]c2=S)cc1 | -1.8%
C=CS(=O)(=O)c1ccc(Oc2ccc(S(=O)(=O)C=C)cc2)cc1 | 70.4% (active)
N=C1SCC(=O)N1c1ncc(Cc2cccc(Cl)c2)s1 | 98.9% (active)
Cc1c(CCOC(=O)c2ccccc2)sc[n+]1CC(=O)c1ccc(Br)cc1 | -14%
CC(=O)Oc1ccc(C(=O)Cc2ccccn2)c(O)c1 | 1%
CCOC(=O)C1=C(C)NC(C)=C(C(=O)OC)C1c1cccc([N+](=O)[O-])c1 (stereo not drawn) | 14.8%
COc1cc(OC)cc(C(=O)N2CCN(C(=O)c3cccs3)CC2)c1 | -11.9%
Cc1csc(SCC(=O)Nc2sccc2C(N)=O)n1 | 2.4%

SMILES | inhibition
Oc1ccc(C2=NN(c3ccccc3)C(c3ccc(F)cc3)C2)cc1 (stereo not drawn) | 60.3% (active)
Cc1cc(C(=O)Cn2nc(C(=O)O)c3ccccc3c2=O)c(C)n1C1CC1 | 3.9%
Cc1ccc(C)c(NC(=O)c2ccccc2O)c1 | 10.8%
O=C(CCS(=O)(=O)c1cccc2nonc12)N1CCOCC1 | -5.5%
O=C(CN1C(=O)S/C(=C\c2ccc(Cl)cc2)C1=O)NCCCn1ccnc1 | -24.8%
COc1ccc(C2C(C#N)=C(N)Oc3c2c(-c2ccccc2)nn3-c2ccccc2)c(OC)c1OC (stereo not drawn) | 79.5%
Cc1c(C(=O)NC2CCCCC2C)oc2ccccc12 (stereo not drawn) | 0.8%
O=C(O)CNS(=O)(=O)c1ccc(F)cc1 | 0.5%
O=C(NCc1ccccn1)c1ccc(CNS(=O)(=O)c2cccc(C(F)(F)F)c2)cc1 | 3.1%
O=C(NCC(=O)N1CCC2(CC1)NCCc1[nH]cnc12)c1ccc2ccccc2c1 | 15.2%
COc1ccc(CNS(=O)(=O)c2ccc3c(c2)CCN3C(=O)C2CC2)cc1 | 5.8%
CC(=O)C1=C(C)NC(SCC(=O)c2ccccc2)=C(C#N)C1c1ccco1 (stereo not drawn) | 16.3%
Cc1ccc(-c2nc(-c3nccc4ccccc34)oc2-c2ccccc2)cc1 | 25%
O=S(=O)(CCC1CCCCN1)c1ccccc1 (stereo not drawn) | 0.5%
COc1ccc(Cl)cc1-n1c(C)cc(C=O)c1C | -3.7%
CCCc1nc2c(=O)n(C)c(=O)nc-2n(C)n1 | -5.2%
CC(NC(=O)Cn1nc(C(=O)O)c2ccccc2c1=O)C12CC3CC(CC(C3)C1)C2 (stereo not drawn) | -2.7%
CN(C)c1cc(Nc2cccc(O)c2)c([N+](=O)[O-])c2nonc12 | -9.3%
Clc1nc(CN2CCOCC2)nc2sc3c(c12)CCC3 | 19%
COC(=O)C1=C(C)N(Cc2ccccc2)C(=O)N[C@H]1c1cccc(C(F)(F)F)c1 | 6.8%
COc1ccc(C2c3c(ncn(Cc4ccco4)c3=N)Oc3ccc4ccccc4c32)cc1 (stereo not drawn) | 27.8%
COc1ccc(CCNC(=O)C/C(C)=N/NC(=O)c2ccc([N+](=O)[O-])cc2Cl)cc1OC | 5.9%
CCN(CC)c1ncnc2scc(C3COc4ccccc4O3)c12 (stereo not drawn) | 31%
NC(=S)Cc1nc2n(n1)Cc1ccccc1-2 | 5.2%

SMILES | inhibition
CCOCc1nnc(NC(=O)c2cc(OC)c(OC)cc2[N+](=O)[O-])s1 | 1.7%
N#CC(C#N)=C1C=C2C=C(N3CCCCCC3)CCC2CC1 (stereo not drawn) | 23.3%
COC(=O)c1ccc2c(c1)C(C)(C)C(/C=C/c1ccccc1O)=[N+]2C | 11.5%
O=S(=O)(NCC1CCN(c2ccc(S(=O)(=O)N3CCOCC3)cc2)CC1)c1ccccc1 | 0.7%
Cc1ccc(C(c2nnnn2C2CCCCC2)N2CCc3ccccc32)cc1 (stereo not drawn) | 4.6%
CCOc1ccc(NC(=O)c2ccccc2OCC(=O)c2ccc(C)cc2)cc1 | -16%
Cc1ccccc1C(=O)Nc1ccc(S(=O)(=O)Nc2onc(C)c2C)cc1 | 6.6%
O=C(NC(=S)Nc1ccccc1N1CCOCC1)c1ccc([N+](=O)[O-])cc1 | 5%
COCCNC(=O)C(OC(=O)CC1Sc2ccccc2NC1=O)c1ccncc1 (stereo not drawn) | 1.2%
CC1(c2ccc([N+](=O)[O-])cc2)CC(C)(C)N(C(=O)c2ccccc2)c2ccccc21 (stereo not drawn) | 11.2%
CC(C)NC(=S)NN(c1ccccc1)c1ccccc1 | 11.8%
O=C(O)CSc1nc2ccccc2n1-c1ccccc1 | 6.1%
CCn1c(SCC(=O)Nc2ccc(OC)cc2)nnc1-c1ccco1 | 2.2%
Cc1ccc(C(=O)NC(=S)Nc2ccccc2N2CCOCC2)cc1C | 0.3%
COc1ccc(CCN2C(=O)c3[nH]nc(-c4ccccc4O)c3C2c2ccccc2)cc1OC (stereo not drawn) | 1.6%
O=C(NC(=S)Nc1ccccc1N1CCOCC1)c1ccccc1F | 16.2%
Cn1c(=O)c2ccccc2n2c(CCl)nnc12 | 5.8%
CC(C)(C)C(=O)COC(=O)c1cc(-c2ccncc2)nc2ccccc12 | 2.9%
CN=C1CC(C)(C)CC(=O)/C1=C(/O)CCC(=O)NC | 11.2%
CC(Sc1nnc(-c2ccc(OC(F)F)cc2)o1)C(=O)NCC1CCCO1 (stereo not drawn) | 17.5%
c1ccc(CN2CCC(Nc3nc(-c4cccnc4)nc4ccccc34)CC2)cc1 | 21.2%
O=C(NCc1ccccc1)c1ccc(C2SCC(=O)N2Cc2ccccc2)cc1 (stereo not drawn) | 4.1%
CCc1cc2c(=O)c(-c3ccc4c(c3)OCCO4)coc2cc1OS(C)(=O)=O | 8%
CCc1ccc(C(=O)COC(=O)[C@@H](NC(N)=O)[C@@H](C)CC)cc1 | 0.9%

SMILES | inhibition
CC(C)N(C(=O)CSc1nc2ccccc2n1Cc1ccccc1)C(C)C | 2%
C[N+]1=C(/C=C/Nc2ccccc2Cl)C(C)(C)c2ccccc21 | 0.9%
Cc1ccc(NC(=O)c2cc(S(=O)(=O)N3CCc4ccccc43)cn2C)cc1 | 6.1%
Nn1c(SCC(=O)Nc2ccc(F)cc2)nnc1-c1cccnc1 | 16.8%
CCCCC1(CC(=O)OC)C(=O)N(c2ccccc2)N(c2ccccc2)C1=O | -3.2%
CNC(=S)NC1(C)CCS(=O)(=O)C1 (stereo not drawn) | -1.4%
COc1ccc(-c2nnn(CC(=O)NCCc3ccc(OC)c(OC)c3)n2)cc1 | -2.6%
CCCNC(=O)c1nnsc1S(=O)(=O)c1ccc(Cl)cc1 | 31.8%
CC1(C)OC(=CC=Nc2ccc(Cl)cc2)OC1(C)C | -0.4%
CC1CC(Nc2ccccc2)c2ccccc2N1C(=O)c1ccco1 (stereo not drawn) | 6.5%
COc1ccc(CNc2nc3c(c(C(F)(F)F)n2)CCCCC3)cc1 | 13.2%
CCCCNS(=O)(=O)c1cccc(S(=O)(=O)N2CCCC2)c1 | 11.2%
CC(C)(C)c1ccc(-c2c(C(=O)O)c(C(=O)O)c3n2CSC3)cc1 | -9.4%
CC1(C)Cc2ccccc2-c2nc3ccccc3c(=O)n21 | 0.3%
CC(C)c1ccc(C2CC(=O)c3cnc(NC(=O)c4ccco4)nc3C2)cc1 (stereo not drawn) | 6.3%
COC(=O)c1ccccc1SCc1csc(C)n1 | 5.7%
CCOC(=O)c1cc2c(=O)n3cccc(C)c3nc2n(C)c1=N | 4.1%
CC(C)(C)SCCNC(=O)/C=C/c1ccccc1 | 2.8%
CCc1nc(C)cn1S(=O)(=O)c1ccc(Cl)c(Cl)c1Cl | 18.7%
O=C(NC12CC3CC(CC(C3)C1)C2)c1ccc(-c2ccccc2Cl)o1 | -9.4%
CCCc1ccc(Oc2c(-c3ccc(O)c(C)c3O)n[nH]c2C)cc1 | 1%

— PubChem BioAssay AID2013 (Sanford-Burnham Center for Chemical Genomics, 2009)
